Results taken from the supplement of paper PMC9135407.
Where “and” joins values, the source holds several entries; their conditions need not be identical. Equal values may be shown once. Where a name gives a salt, the structure may show the parent alone. The campaign covered roughly 5,800 compounds. About 620 (11%) showed activity. What follows is part of a selection rich in actives, with near analogues and random picks from the rest. A number with no mark means an inactive call.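 Rule for the calls: active = score above a cut-off or among the top three wells of a plate; in these data no inactive exceeds 0.85.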

Tested on: primary human hepatic stellate cells (donor 1)
Assay: scaled lipid accumulation score (0 = DMSO-like, 1 = nortriptyline-like); higher = stronger HSC inactivation (lipid re-accumulation), active = hit call of the paper
Conditions: 48 h
[1] = library stock concentration: 10 mM
[2] = library stock concentration: 80 uM
[3] = library stock concentration: 400 uM
[4] = library stock concentration: 2 mM
[5] = library stock concentration: 3.33 mM
[6] = library stock concentration: 6.2 mM
[7] = library stock concentration: 6.3 mM

CC[C@@H](CC[C@@H](C)[C@H]1CC[C@H]2[C@@H]3CCC4C[C@@H](O)CC[C@]4(C)[C@H]3CC[C@]12C)C(C)C (stereo partly drawn) [Beta-sistosterol]
scaled lipid accumulation score: ≤ 0

COc1cc(OC)cc(OC)c1 [1,3,5-trimethoxybenzene]
scaled lipid accumulation score [1]: ≤ 0

COc1ccc2nc3n[nH]c(C)c3c(NCCOCCO)c2c1
scaled lipid accumulation score [2]: ≤ -0.001
scaled lipid accumulation score [3]: ≤ -0.001
scaled lipid accumulation score [4]: ≤ -0.001
scaled lipid accumulation score [5]: 0.203
scaled lipid accumulation score [1]: 0.021

COc1ccc(-c2ccc3ncc4c(c3c2)n(-c2ccc(N3CCNCC3)c(C(F)(F)F)c2)c(=O)n4C)cn1.O=C(O)/C=C\C(=O)O
scaled lipid accumulation score [3]: 0.909 (active)

COc1cc(OC)cc(-c2ccc3ncc4ccc(=O)n(-c5ccc(N6CCNCC6)c(C(F)(F)F)c5)c4c3c2)c1
scaled lipid accumulation score [2]: 0.045
scaled lipid accumulation score [3]: 0.305
scaled lipid accumulation score [4]: 0.652
scaled lipid accumulation score [1]: 0.426

COc1ccc(-c2ccc3ncc4c(c3c2)n(-c2ccc(N3CCNCC3)c(C(F)(F)F)c2)c(=O)n4C)cn1
scaled lipid accumulation score [2]: 0.133
scaled lipid accumulation score [4]: 0.546
scaled lipid accumulation score [5]: 0.237
scaled lipid accumulation score [1]: ≤ 0 and 0.223

S=c1[nH]c(-c2ccccc2)cn1-c1ccccc1
scaled lipid accumulation score [1]: ≤ -0.07

Nc1c2c(nc3c1CCC3)CCCC2
scaled lipid accumulation score [1]: ≤ 0

CCCCCCCCCCCCCCCCOC[C@H](COP(=O)([O-])OCC[N+](C)(C)C)OC(=O)CCCCCCCC(=O)O [Azelaoyl PAF]
scaled lipid accumulation score (library stock concentration: 1 mM): ≤ 0

CC(CN1c2ccccc2Sc2ccccc21)N(C)C.Cl (configuration not stated) [Promethazine hydrochloride]
scaled lipid accumulation score [1]: 0.888 (active)

CC(CN1c2ccccc2Sc2ccccc21)N(C)C (configuration not stated) [Promethazine hydrochloride]
scaled lipid accumulation score: 0.571
scaled lipid accumulation score [6]: 0.655
scaled lipid accumulation score [1]: 0.748

CN(C)CCCN1c2ccccc2Sc2ccc(Cl)cc21 [Chlorpromazine] [listing 1 of 2 here]
scaled lipid accumulation score [1]: 0.466

CC(CN1c2ccccc2Sc2ccccc21)N(C)C (configuration not stated) [Phenergan]
scaled lipid accumulation score [1]: 0.649

CN(C)CCCN1c2ccccc2Sc2ccccc21 [Promazine hydrochloride]
scaled lipid accumulation score: 0.365
scaled lipid accumulation score [6]: 0.834
scaled lipid accumulation score [1]: 0.324

CCN(CC)C(C)CN1c2ccccc2Sc2ccccc21 (configuration not stated) [Ethopropazine hydrochloride]
scaled lipid accumulation score: 0.644
scaled lipid accumulation score (library stock concentration: 5.7 mM): 0.667
scaled lipid accumulation score [1]: 0.301 and 0.673

CN(C)CCCN1c2ccccc2Sc2ccc(Cl)cc21 [Chlorpromazine hydrochloride]
scaled lipid accumulation score: 0.717
scaled lipid accumulation score [1]: 0.259

CC(CN1c2ccccc2Sc2ccccc21)N(C)C (configuration not stated) [Promethazine HCl]
scaled lipid accumulation score [5]: ≤ 0
scaled lipid accumulation score (library stock concentration: 7 mM): 0.609
scaled lipid accumulation score [1]: 0.62

CN(C)CCCN1c2ccccc2Sc2ccccc21.Cl [Promazine hydrochloride]
scaled lipid accumulation score [1]: 0.923 (active)

CN(C)CCCN1c2ccccc2Sc2ccc(Cl)cc21 [Chlorpromazine] [listing 2 of 2 here]
scaled lipid accumulation score [7]: 1.09 (active)

CN(C)CCCN1c2ccccc2Sc2ccc(Cl)cc21.Cl [Chlorpromazine HCl]
scaled lipid accumulation score [1]: 0.833 (active)

CN(C)CCCN1c2ccccc2Sc2ccc(Cl)cc21
scaled lipid accumulation score [1]: 0.711

CN(C)CCCN1c2ccccc2Sc2ccc(Cl)cc21 [Chlorpromazine HCl]
scaled lipid accumulation score [5]: 0.38
scaled lipid accumulation score [7]: 0.53
